Many of the other results were omitted from the sample, so hits are more common in it than they were.
TTR transcr act = increases transthyretin transcription; SH-SY5Y TTR promoter Gaussia luciferase, luminescence; 100% = recombinant luciferase protein wells; activation, % at 16.7 µM; 92,000 tested, 1.3% active; AID 1117267;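 active = activation above the mean of all tested compounds plus 3 SD, cut at about 9.5% in these data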;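 note: cells exposed to compounds for one day before reading; 0% = median of all test compound wells on the plate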
HuH7 TTR inh = decreases TTR transcription in HuH7 cells in activator counter-screen. shares compounds with TTR transcr act. HuH7 TTR promoter-Gaussia luciferase reporter, luminescence. inhibition, % at 16.7 µM. AID 1117279. 1,100 tested, 4% active;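 active = average inhibition above the solvent-only control wells' mean plus 3 SD, cut at about 15% in these data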;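 note: 0% = cells with DMSO only and 100% = cells with inhibitor control FD; inhibitors lower well luminescence so higher value means more inhibition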
TTR act confirm = confirmation of human transthyretin transcription activators; activation, % at 16.7 µM; SHSY5Y TTR promoter Gaussia luciferase, luminescence; 100% = purified Lucia enzyme wells, no cells; shares compounds with TTR transcr act; AID 1117280; 1,100 tested, under 10 active;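 active = mean activation above a set limit taken from the earlier primary screen, cut at about 11% in these data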;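 note: 0% = DMSO-treated cells and 100% = recombinant Lucia luciferase without cells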
Starred values were filed as active, the others as inactive.

SMILES	TTR transcr act	others
Cc1nc(N2CCN(C(=O)COc3ccccc3C)CC2)c2c3c(sc2n1)CCCC3	2.2
COP(=O)(O)C(Cc1ccccc1)NC(=O)OCc1ccccc1 (stereo unspecified)	0.2
CN(Cc1ccccc1)C(=O)OCc1cn(Cc2ccc(F)cc2F)nn1	0.2
Cc1noc(NC(=O)c2ccc(F)cc2)c1C#N	14.4*	HuH7 TTR inh=-17.2;TTR act confirm=-0.2
Cc1ccc(CN2CCCCC(NC(=O)Nc3ccccc3-c3ccccc3)C2=O)cc1 (stereo unspecified)	-1.5
Nc1nnnn1/N=C/c1cc(Br)ccc1O	11.5*	HuH7 TTR inh=-17.0;TTR act confirm=0.4
COC(=O)c1cccc(Cn2ccc3ccc(-c4ccc5ccn(C(=O)c6cccc(OC)c6)c5c4)cc32)c1	-1.6
COc1ccc(CC2CCN(c3ncnc4sccc34)CC2)cc1	-3.7
CC(=O)c1c(O)cc(C(C)C)n(-c2ccccc2)c1=O	-1.2
O=C(Nc1ccc2c(c1)OCO2)c1ccc(Br)o1	-2.2
COc1ccccc1Cc1c(-c2cccc(Br)c2)nc2ccc(Cl)cn12	-0.5
CCCc1nc(N)c(C#N)c(-c2cccnc2)c1CC	1.7
COc1ccc(NC(=O)Cn2c(=O)n(CC3CCCO3)c(=O)c3cc(OC)c(OC)cc32)c(OC)c1 (stereo unspecified)	-0.4
CCCc1cc(=O)[nH]c(SCC(=O)Nc2ccc3ccccc3c2)n1	0.6
Cc1nc(-c2cc(C#N)c(=O)[nH]c2C)cs1	16.0*	HuH7 TTR inh=-12.0;TTR act confirm=1.0
CC(C)(C)OC(=O)NCc1cc2c(cc1/C=C/S(=O)(=O)NCc1ccc(F)cc1)OCO2	1.0
Cc1ccc(CCNC(=O)c2cc(S(=O)(=O)N3CCCCC3)c[nH]2)cc1	-1.9
COc1ccc(-n2c(N)c(C(=O)NCc3cccnc3)sc2=S)cc1	9.9*	HuH7 TTR inh=-24.2;TTR act confirm=0.4
CCOC(=O)C1=C(C)NC(=S)NC1c1ccc(OC(=O)c2ccco2)cc1 (stereo unspecified)	-1.2
COc1ccc(NC(=O)CSc2nc(N)c(NC(=O)c3ccccc3F)c(=O)[nH]2)cc1	-1.2
O=C(NCCN1CCOCC1)c1cc(-c2ccco2)on1	3.0
O=c1nc(SCc2ccc(Cl)cc2)nc(-c2ccccc2)[nH]1	-1.4
Cc1cc(C)cc(NC(=O)OC2CC3CC2[C@H]2CCCCN2[C@H]3C)c1 (stereo partly specified)	2.2
COc1ccc(NC(=O)c2oc3ccccc3c2CSC)cc1S(=O)(=O)N1CCOCC1	-0.7
CCOC(=O)N1CCN(C(=O)C[C@@H]2C[C@]3(C(=O)OCC)CCC4=C3N(CCC4)C2=O)CC1	0.6
SMILES	TTR transcr act	others
CCCCC1CCC(c2nc(-c3cccnc3)no2)CC1 (stereo unspecified)	13.5*	HuH7 TTR inh=0.7;TTR act confirm=0.0
CC(C)NC(=O)OC[C@@H]1CSCCS(=O)(=O)N1	0.9
CCC[C@H]1[C@H](N)CC[C@@]23CCCN2C(=O)CCC[C@@H]13	-0.1
COP(=O)(OC)C(Cc1ccccc1)NC(=O)CNC(=O)OCc1ccccc1 (stereo unspecified)	2.3
CCC(C(=O)Nc1c(C)cccc1C)n1c(-c2ccc(=O)[nH]c2)nc2ccccc21 (stereo unspecified)	-0.7
CC[C@@H]1/C(=C/c2ccccc2)N2C(=O)C[C@@H](c3ccccc3)N=C2N1Cc1ccc(OC)cc1OC	0.8
Cn1c(=O)c(-c2ccccc2)c(O)c2ccccc21	-0.5
COc1cccc(C(=O)NCC(=O)N2CCC3(CC2)NCCc2[nH]cnc23)c1	-1.2
CCCCCN1C/C=C\C(c2ccc(OC)cc2)N(Cc2ccc(F)cc2)C(=O)C1 (stereo unspecified)	2.5
CC(C(=O)Nc1ccc(C#N)cc1)N(C)CC(=O)Nc1cccc(F)c1 (stereo unspecified)	9.9*	HuH7 TTR inh=-9.4;TTR act confirm=-0.7
CCOC(=O)c1cn(Cc2ccccc2)nn1	0.5
COC(=O)c1ccc(NC(=O)CSc2nnc(C)n2-c2ccccc2)cc1	-0.4
CCN1C[C@@H]2[C@@H]3C(=O)N(Cc4ccccc4)C(=O)[C@@H]3[C@](C)(C(=O)OC)N2C1=NC1CCCCC1	24.8*	HuH7 TTR inh=-1.6;TTR act confirm=0.0
CCOC(=O)N1CCC(NC(=O)c2cc(C(=O)Nc3cccc(C(F)(F)F)c3)ccc2CO)CC1	-1.7
COCCCNC(=O)c1cccs1	16.1*	HuH7 TTR inh=-8.5;TTR act confirm=1.2
CCCCCCCOC(=O)C1=C(C)Nc2ncnn2C1c1cccs1 (stereo unspecified)	-1.9
CCCCNC(=O)C[C@H]1C[C@@]2(C(=O)OC)C(=C[C@H](C3CCCC3)O[C@@H]2C)N(Cc2ccc(Cl)cc2Cl)C1=O	-1.8
COC(=O)c1cccc(Cn2ccc3ccc(-c4ccc5ccn(C(=O)c6ccccc6)c5c4)cc32)c1	0.1
O=C(OCc1cn(Cc2ccc(Cl)cc2)nn1)N1CCCC1	4.8
COc1cc2c(c(OC3OC(CO)C(O)C(O)C3O)c1)C(=O)CC(c1ccc(O)cc1)O2 (stereo unspecified)	0.3
CC(C)CNC(=O)OCc1cn(Cc2ccc(Cl)cc2)nn1	1.8
COc1cccc(NC(=O)CN2C(=O)NC(CCc3ccccc3)C2=O)c1 (stereo unspecified)	0.7
C=CC(=O)N1C/C=C\C(c2ccc(OC)cc2)N(Cc2ccc(F)cc2)C(=O)C1 (stereo unspecified)	-1.9
O=C(OCc1cn(Cc2ccc(F)c(F)c2)nn1)N1CCCC1	-0.4
COc1cccc(NC(=O)Nc2nc3ncccn3c2-c2ccc(F)c(F)c2)c1	0.4
SMILES	TTR transcr act	others
S=c1[nH]nc(-c2cc(-c3ccccc3)n[nH]2)n1/N=C/c1ccccc1	10.9*	HuH7 TTR inh=-15.0;TTR act confirm=1.0
O=C(Nc1ccc(Br)cc1)OC1CC2CC1[C@H]1CCCCN1[C@H]2Cc1ccccc1 (stereo partly specified)	1.6
COc1ccc(-c2[nH]nc3oc(=O)cc(C)c23)cc1	16.1*	HuH7 TTR inh=-17.5;TTR act confirm=-0.6
CCCCNC(=O)O[C@H]1CC[C@@]23CCCN2C(=O)CCC[C@H]3[C@H]1CCC	2.7
COc1ccc(N(CC(=O)N/N=C/c2ccc(OC3CSC3)cc2)S(=O)(=O)c2ccccc2)cc1	0.3
O=C1CC(c2ccccc2)CC(=O)N1c1ccccc1	1.2
Nc1[nH]c(C(=O)c2ccccc2)c(-c2ccc(Cl)cc2Cl)c1C(=O)c1cccs1	-0.2
COC(=O)[C@]12C[C@H](CC(=O)NCc3cccc4ccccc34)C(=O)N(Cc3ccc(Cl)cc3Cl)C1=C[C@H](C(C)C)O[C@@H]2C1CC1	0.5
O=S(=O)(NCCNc1nccc(C(F)(F)F)n1)c1ccccc1	9.8*	HuH7 TTR inh=-13.4;TTR act confirm=0.6
CCc1ccc(Cn2c(=O)n(Cc3ccc(C(=O)NCCCOC)cc3)c(=O)c3ccccc32)cc1	-0.1
CCCCNC(=O)COCc1cc(-c2ccc3c(c2)OCO3)on1	-1.1
CSCCC(NC(=O)C1CCC(C)CC1)C(=O)O (stereo unspecified)	57.5*	HuH7 TTR inh=7.0;TTR act confirm=2.9
Cc1cc(C)cc(NC(=O)OC2CC3CC2[C@H]2CCCCN2[C@H]3Cc2ccccc2)c1 (stereo partly specified)	5.0
CC(C)(C)c1cnnn1-c1ccc(NC(=O)c2ccc3c(c2)OCO3)cc1	-0.9

Screening data deposited in PubChem BioAssay by The Scripps Research Institute Molecular Screening Center.
